Source: PubChem BioAssay (several laboratories)
MITF TRPM1 HTS = activators of MITF-driven TRPM1 promoter reporter, primary screen, cell-based, SK-MEL-5, luciferase, single point. 300,000 compounds, 0.75% hits. SK-MEL-5 TRPM1-promoter luciferase, 24 h; % of positive control, neutral wells = 0. activation, % at 12.5 µM;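 active means mean activation of at least 80% with every replicate also reaching 80%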
Wnt act = Wnt/beta-catenin pathway activators, primary screen, cell-based, plate reader, single point; Wnt/beta-catenin reporter cell assay, activator; activation, % at 9.35 µM; 300,000 compounds, 1.2% hits; AID 743398, 2014; in the data active means activation above about 30%, passing the limit was not always enough
FXN GAA850 act = FXN promoter activators, primary screen, cell-based, luciferase luminescence, HEK293 lucGAA850. 360,000 compounds, 0.56% hits. activation, % at 6 µM. HEK293 lucGAA850 FXN promoter luciferase reporter, 24 h; percent of 10 µM SAHA response;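 active means activation above the average of all compounds screened plus 3 SD, cutoff fixed separately per campaign, cut at about 7.5% in these data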
esBAF inh = Bmi1 luciferase reporter increase in mESCs, primary screen, esBAF inhibitor project, mouse ES cells, Bmi1 luciferase knock-in, single point; 350,000 compounds, 2% hits; 24 h; 100% = twice the neutral-well signal; AID 602393, 2012; reporter increase, % at 12.5 µM; in the data active means activation above about 40%;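 further: a rise in the Bmi1 reporter signal indicates esBAF inhibition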
AHR act = AHR activators, primary screen, cell-based, luminescence, luciferase reporter, human; Aryl hydrocarbon receptor (Homo sapiens), P35869; AHR-responsive luciferase reporter cells; activation, % at 5 µM; 320,000 compounds, 2.5% hits; in the data active means activation above about 47%
Target sequence (P35869 whole entry, looked up): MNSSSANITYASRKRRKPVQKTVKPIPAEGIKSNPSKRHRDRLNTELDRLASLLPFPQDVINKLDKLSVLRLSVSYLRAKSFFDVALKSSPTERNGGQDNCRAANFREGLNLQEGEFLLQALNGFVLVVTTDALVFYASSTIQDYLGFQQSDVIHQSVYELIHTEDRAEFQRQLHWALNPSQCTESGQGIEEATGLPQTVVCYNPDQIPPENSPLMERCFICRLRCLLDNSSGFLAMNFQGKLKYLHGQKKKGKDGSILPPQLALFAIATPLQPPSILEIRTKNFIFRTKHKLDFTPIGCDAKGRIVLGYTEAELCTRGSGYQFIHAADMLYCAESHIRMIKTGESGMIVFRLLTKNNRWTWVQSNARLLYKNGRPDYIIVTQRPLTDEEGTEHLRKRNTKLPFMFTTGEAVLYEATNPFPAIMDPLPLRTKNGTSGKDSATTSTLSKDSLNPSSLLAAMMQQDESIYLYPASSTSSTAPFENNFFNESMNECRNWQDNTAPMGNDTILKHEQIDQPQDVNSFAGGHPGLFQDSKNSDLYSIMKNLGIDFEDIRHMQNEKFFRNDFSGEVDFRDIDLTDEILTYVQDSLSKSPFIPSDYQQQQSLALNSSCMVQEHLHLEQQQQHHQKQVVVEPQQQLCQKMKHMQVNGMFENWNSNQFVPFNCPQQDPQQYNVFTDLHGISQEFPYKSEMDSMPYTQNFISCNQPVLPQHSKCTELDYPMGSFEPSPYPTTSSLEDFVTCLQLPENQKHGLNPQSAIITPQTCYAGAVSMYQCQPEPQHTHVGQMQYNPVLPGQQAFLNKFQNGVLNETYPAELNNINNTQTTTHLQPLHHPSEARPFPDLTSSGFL
Of the large screens only hits and unclear results are named; the others gave an inactive call. In the library only some 4.2% were active in any assay of this set; here they are far more common.

CCN(CC)c1cc(C)c(C#N)c2nc3ccccc3n12	Wnt act 36
COc1ccccc1/C=C1\C(=O)Nc2ccccc21	none (no result: MITF TRPM1 HTS, AHR act)
Cc1cc(C)n(-c2nc3ccccc3s2)n1	Wnt act 52.0 (no result: esBAF inh)
Cc1noc(C)c1NC(=O)N(C)C[C@@H]1Oc2ccc(NC(=O)Nc3cccc4ccccc34)cc2CC(=O)N([C@@H](C)CO)C[C@@H]1C	none (no result: MITF TRPM1 HTS, Wnt act, FXN GAA850 act, AHR act)
CCCNC(=O)N(C)C[C@H]1Oc2ncc(-c3ccc(F)cc3)cc2C(=O)N([C@@H](C)CO)C[C@H]1C	none (no result: MITF TRPM1 HTS, Wnt act, FXN GAA850 act, AHR act)
COc1ccc2nc(NC(=O)C3CCN(C(=O)c4ccco4)CC3)sc2c1	esBAF inh 53 (no result: MITF TRPM1 HTS)
C[C@@H]1CN([C@@H](C)CO)C(=O)c2cc(NC(=O)CCCN(C)C)ccc2O[C@@H](C)CCCCO[C@@H]1CN(C)S(C)(=O)=O	none (no result: MITF TRPM1 HTS, Wnt act, FXN GAA850 act, AHR act)
CN1CCN(CC(=O)Nc2nnc(-c3cccs3)s2)CC1	AHR act 111 (no result: esBAF inh)
C[C@H](NC(=O)C[C@H]1C[C@H]2c3cc(NC(=O)Nc4ccc(C(F)(F)F)cc4)ccc3O[C@H]2[C@@H](CO)O1)c1ccccc1	none (no result: MITF TRPM1 HTS, Wnt act, FXN GAA850 act, AHR act)
COc1ccc(Nc2ccc([N+](=O)[O-])cn2)cc1	none (no result: MITF TRPM1 HTS)
CCOC(=O)c1cnc2c(-c3cccc(Br)c3)cnn2c1C	none (no result: esBAF inh)
CCN1CCN(Cc2ccc(NC(=O)Nc3ccccc3Cl)cc2)CC1	none
CCOc1cccc(-c2cnc3cccnn23)c1	esBAF inh 61 (no result: MITF TRPM1 HTS, AHR act)
O=C(c1ccco1)N1CCN(c2ccc(Cl)c(Cl)c2)CC1	esBAF inh 44
COc1ccc2cc(C(=O)OC(C)C)sc(=O)c2c1OC	esBAF inh 53 (no result: Wnt act)
CCc1ccc2c(c1)C(c1ccncc1)=NNC(c1ccccc1)=N2	esBAF inh 48
CCOC(=O)c1ccc(NC(=O)C2C3CCC(C3)C2C(=O)O)cc1 (stereo not drawn)	none
CCN(CC(=O)Nc1ccc(OC)cc1)C(=O)c1oc2c(Cl)cccc2c1C	AHR act 53
Cn1c(C(=O)Nc2ccccc2)cc2sccc21	Wnt act 51, AHR act 56
O=C(NCCc1ccc(F)cc1)c1cccs1	esBAF inh 65
COc1cccc2nc3c(C(=O)NCCN(C)C)cccc3cc12	none (no result: MITF TRPM1 HTS, esBAF inh, AHR act)
Cc1ccc(NC(=S)c2ccc3ccccc3n2)c(C)c1	esBAF inh 53
CCn1c(C)cc(/C=C2\NC(=O)N(CC(=O)Nc3ccc(F)cc3)C2=O)c1C	none (no result: esBAF inh)
Clc1ccc(-c2csc(Nc3cccnc3)n2)cc1	AHR act 81.4 (no result: esBAF inh)
CC(C)c1cn(CC[C@H]2CC[C@@H](NC(=O)C3CCC3)[C@H](CO)O2)nn1	none (no result: MITF TRPM1 HTS, Wnt act, FXN GAA850 act, AHR act)
COc1ccc(C(CNC(=O)c2ccccc2C)N2CCCC2)cc1 (stereo not drawn)	none (no result: MITF TRPM1 HTS)
Cc1ccc(-c2[nH]ncc2/C=N/n2c(C)nc3ccccc3c2=O)cc1	AHR act 61.2 (no result: MITF TRPM1 HTS, esBAF inh)
CC(C)OC(=O)CSc1nnnn1-c1ccc2c(c1)OCCO2	esBAF inh 68.5
CC(=O)c1c(C)nc(C)nc1NC(=O)Cc1ccccc1	none (no result: Wnt act)
Cc1ccc(-c2nc(NC(=O)CSc3nnnn3-c3ccccc3)ns2)cc1	esBAF inh 84
O=C(Nc1nc2cc3c(cc2s1)OCCO3)c1cccc(N2C(=O)CCC2=O)c1	AHR act 52 (no result: MITF TRPM1 HTS)
CCc1cc2c(Nc3ccc(O)cc3)nc(C)nc2s1	AHR act 79.0 (no result: MITF TRPM1 HTS)
COC(=O)Nc1nnc(-c2ccncc2)s1	none (no result: Wnt act)
Cc1ccc(Cc2c(-c3ccc(Br)cc3)nc3ccc(Br)cn23)cc1	esBAF inh 66.0 (no result: MITF TRPM1 HTS, AHR act)
O=C(c1ccc2c3n(nc2c1)-c1ccc(Cl)cc1CO3)N1CCCCC1	MITF TRPM1 HTS 103, Wnt act inconclusive, esBAF inh 47
O=C1CC(c2ccc3c(c2)OCCO3)Oc2ccccc21 (stereo not drawn)	MITF TRPM1 HTS 104, Wnt act inconclusive, esBAF inh 84
COc1ccccc1-c1ccc2c(c1)O[C@H](CN(C)S(=O)(=O)c1ccc(F)cc1)[C@H](C)CN([C@@H](C)CO)S2(=O)=O	none (no result: MITF TRPM1 HTS, Wnt act, FXN GAA850 act, AHR act)
Cc1noc(C)c1S(=O)(=O)N(C)C[C@H]1Oc2ccc(NS(=O)(=O)c3ccccc3)cc2CC(=O)N([C@H](C)CO)C[C@@H]1C	none (no result: MITF TRPM1 HTS, Wnt act, FXN GAA850 act, AHR act)
COc1ccc(CN2C[C@H](C)[C@@H](OC)CN(C)C(=O)c3cc(NC(=O)C4CC4)ccc3OC[C@@H]2C)cc1	none (no result: MITF TRPM1 HTS, Wnt act, FXN GAA850 act, AHR act)
